Our source for the activity change, negative = inhibition and Potency values is PubChem BioAssay AID881 (National Center for Advancing Translational Sciences (NCATS), 2007).

Several values for one entry are separate records, joined by “and”; a condition that tells them apart may be missing. Equal entries are not always repeated. Screen size: about 110,000 compounds; about 610 (0.55%) were called active. Entries that show only a call come without a potency. Not shown: some 3% with an inconclusive outcome. For the sample, actives were picked, then their nearest neighbours and some compounds at random. Unmarked numbers belong to inactive results. The call rests on the fitted dose curve; in most records, active means well fitted inhibition curve with a large enough effect; inconclusive means small, poorly fitted or top-dose-only effect; inactive means no such curve, though single readings can be large or run the other way.
Potency means the concentration at half of the fitted maximal effect.

The target in the assay is Polyunsaturated fatty acid lipoxygenase ALOX15B (Homo sapiens) (UniProt O15296). In words: qHTS Assay for Inhibitors of 15-hLO-2 (15-human lipoxygenase 2). Further: nearly all actives have a fitted effect of over 60% in size. The note with it: purified 15hLO-2, xylenol orange hydroperoxide absorbance; series mostly up to 57.1 µM. The source says: Assay Overview: NIH Molecular Libraries Screening Centers Network [MLSCN] NIH Chemical Genomics Center [NCGC] MLSCN Grant: MH081283-01A1 PI Name: Holman, T.R., University of California, Santa Cruz Human lipoxygenase 15hLO-2 is a member of the closely related lipoxygenase family of enzymes which catalyze the site-specific oxidation of arachidonic acid to various hormone precursor molecules and as such is a candidate for drug development in a variety of disease areas, such as cancer and inflammation. Inhibition of 15hLO-2 activity was screened by utilizing arachidonic acid as a substrate. The extent of hydroperoxide product formation was measured by a secondary chromogenic reaction in which xylenol orange (XO, Sigma-Aldrich, cat. number 39,818-7) reacts with the ferric ions produced from the reaction between the hydroperoxide and ferrous ions. The Fe(III)-XO complex is characterized with red-shifted absorbance at 560 nm. A purified preparation of human 15hLO-2 was supplied by Professor Ted Holman, University of California, Santa Cruz.
Sequence of Polyunsaturated fatty acid lipoxygenase ALOX15B (Homo sapiens) (O15296 whole entry, looked up): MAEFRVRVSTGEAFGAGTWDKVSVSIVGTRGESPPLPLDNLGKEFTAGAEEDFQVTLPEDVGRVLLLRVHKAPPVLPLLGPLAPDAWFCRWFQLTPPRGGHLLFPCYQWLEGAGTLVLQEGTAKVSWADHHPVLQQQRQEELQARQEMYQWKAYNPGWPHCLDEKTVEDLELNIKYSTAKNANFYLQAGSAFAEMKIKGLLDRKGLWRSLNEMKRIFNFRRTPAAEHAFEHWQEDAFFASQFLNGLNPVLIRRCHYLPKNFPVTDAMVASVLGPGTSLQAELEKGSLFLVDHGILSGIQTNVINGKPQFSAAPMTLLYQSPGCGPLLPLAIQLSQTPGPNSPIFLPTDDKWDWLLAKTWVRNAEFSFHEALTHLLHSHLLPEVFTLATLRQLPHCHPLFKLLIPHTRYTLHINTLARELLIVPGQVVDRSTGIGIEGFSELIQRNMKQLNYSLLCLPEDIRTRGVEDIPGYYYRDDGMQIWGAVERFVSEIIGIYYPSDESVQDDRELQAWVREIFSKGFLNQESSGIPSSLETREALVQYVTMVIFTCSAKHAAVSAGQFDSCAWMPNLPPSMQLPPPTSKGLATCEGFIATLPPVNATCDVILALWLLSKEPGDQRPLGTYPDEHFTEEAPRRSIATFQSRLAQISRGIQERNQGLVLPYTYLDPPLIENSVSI
Assay Protocol: Buffer: 25 mM Hepes pH 7.5, 0.01% Triton X-100. Reagents/Controls: Buffer in columns 3 and 4 as negative control (no enzyme). Substrate solution: 45 uM arachidonic acid (Sigma-Aldrich, St. Louis, MO) final concentration dispensed throughout the plate. Enzyme: 50 nM 15hLO-2 final concentration in columns 1, 2, 5-48. Column 1 is neutral (100% activity). Column 2 contained pin-transferred titration of NDGA (nordihidroguaiaretic acid, Sigma-Aldrich, N 5023, top concentration 10 mM in DMSO, then 1:2 dilution in duplicate). (Dilution factor: 23 nL into 4 uL.) Chromogenic detection reagent (divalent iron/xylenol orange, Fe-XO): 200 uM xylenol orange plus 300 uM ferrous ammonium sulfate prepared freshly in 50 mM sulfuric acid. Assay Steps: Three uL of enzyme were dispensed to 1536-well Greiner black clear bottom plates. Compounds and controls (23 nL) were transferred via Kalypsys PinTool. The plates were incubated for 15 min at room temperature, and then 1 uL of substrate solution was added to start the reaction. After room temperature incubation for 90 minutes, 4 uL of Fe-XO solution was added to each well followed by a short spin (1000 rpm, 15 sec) and the plates were then incubated for 30 min. The absorbance at 405 and 573 nm were measured using ViewLux (Perkin-Elmer) High-throughput CCD imager and absorbance protocol settings. The 573-to-405 absorbance ratio was used to compute reaction progress.
For `COCc1cc(C(C)=O)ccc1OC`, the activity change, negative = inhibition entry was “inactive”.

With `CC1CCCCC1NC(=O)C1CCCN1S(=O)(=O)c1cccc2nsnc12` (stereo not given), the activity change, negative = inhibition entry is “inactive”.

For `Cc1ccc(S(=O)(=O)N2CCC(=O)N([C@H](COCc3ccccc3)Cc3ccccc3)CC2)cc1`, the activity change, negative = inhibition is 6.39% [at 0.0915 µM].

In the case of `O=C(NCc1ccc2c(c1)OCO2)C12CC3CC(CC(C3)C1)C2`, the activity change, negative = inhibition result is “inactive”.

Take `Cc1nnc(NC(=O)CCCOc2ccccc2)s1`: the activity change, negative = inhibition result was “inactive”.

With `Cc1cccc(N2C(=O)c3cccnc3C2=O)c1`, the activity change, negative = inhibition result was “inactive”.

Turning to `COc1ccc(Nc2cc(=O)oc3ccccc23)cc1`, the activity change, negative = inhibition entry was “inactive”.

Take `Cc1c(Br)cc(C(=O)N2CCCCCC2)c(C)c1C`: the activity change, negative = inhibition entry is “inactive”.

In the case of `CCOC(=O)c1c(NC(=O)CCl)sc(C(=O)N(CC)CC)c1C`, the activity change, negative = inhibition result is “inactive”.

Turning to `COc1cccc(-c2cc(=O)c3cc(NC(=O)c4ccc(C)cc4)ccc3[nH]2)c1`, the activity change, negative = inhibition was -28.3% [at 0.0915 µM].

On to `Cc1c(O)c(Br)c(C)c(O)c1Br` (tested in a mixture with another compound), for which the Potency was 2 µM (active).

As for `Cc1nc(NC2=NC(C(=O)Nc3ccc(Cl)cc3)CC(=O)N2)nc2ccccc12` (stereo not given), the activity change, negative = inhibition result is “inactive”.

Consider `O=C(Nc1ccc(Sc2ccc(Br)cc2)cc1)c1ccco1`, for which the activity change, negative = inhibition entry is “inactive”.

As for `O=C(c1ccccc1)N1CCN(c2ccc([N+](=O)[O-])c(NCc3ccco3)c2)CC1`, the activity change, negative = inhibition result is “inactive”.

With `CCCCOC(=O)Nc1sc2nc(C)cc(C)c2c1-n1cccc1`, the activity change, negative = inhibition entry is “inactive”.

For `CNC(=O)c1nnc(Cc2ccc(Cl)cc2)o1`, the activity change, negative = inhibition result is “inactive”.

Take `CC(=O)N1CCN(c2ccc(NCc3ccc(C(C)C)cc3)cc2)CC1`: the Potency was 12.6 µM (active).

In the case of `Cc1nc2ccccc2c(=O)n1CCCn1ccnc1`, the activity change, negative = inhibition is 9.49% [at 11.4 µM].

As to `COc1ccc(C)cc1N(C)C(=O)c1coc(=O)c2ccccc12`, the activity change, negative = inhibition entry was “inactive”.

As for `S=C(NCc1cccs1)Nc1ccc(Cl)cc1`, the activity change, negative = inhibition entry is “inactive”.

For the compound `O=C(CCc1ccc(S(=O)(=O)N2CCOCC2)cc1)Nc1ccc2ccccc2c1`, the activity change, negative = inhibition result was “inactive”.

Take `CN=C1SC(CC(=O)Nc2ccc(C(=O)O)cc2)C(=O)N1C` (stereo not given): the activity change, negative = inhibition entry is “inactive”.

Take `O=c1[nH]c2ccccc2n2c(-c3ccccc3)nnc12`: the Potency is 10 µM (active).

Consider `O=C(O)CSCc1ccc(C(=O)O)o1`, for which the activity change, negative = inhibition result was “inactive”.

With `COc1cc(/C=N/O)cc(Br)c1OS(=O)(=O)c1ccc(C)cc1`, the activity change, negative = inhibition entry is “inactive”.

Regarding `CC(C)c1ccc(N2CCN(C(=O)c3ccccc3NC(=O)/C=C(\C(=O)O)c3ccccc3)CC2)cc1`, the activity change, negative = inhibition entry was “inactive”.

Regarding `C=CCSc1nc(Cc2ccc(Cl)cc2)nc2ccccc12`, the activity change, negative = inhibition result was “inactive”.

For `CCOC(=O)C1=C(C)c2ccccc2OC1C(=O)OCC` (stereo not given), the activity change, negative = inhibition was -11.3% [at 0.0915 µM].

For the compound `CCOC(=O)c1c(NC(C)=O)sc2c(O)c(Br)ccc12`, the activity change, negative = inhibition entry is “inactive”.

`COc1ccc(N2CCN(C(=O)CNC(=O)c3ccc(C(C)(C)C)cc3)CC2)cc1`: the activity change, negative = inhibition result is “inactive”.

For `O=C(CN1C(=O)C2C3C=CC(C3)C2C1=O)Nc1nc(-c2ccccn2)cs1` (stereo not given), the activity change, negative = inhibition entry is “inactive”.

Turning to `NC(=O)c1nsc(C(=O)N(CC(=O)NCc2ccc(F)cc2)Cc2ccco2)c1N`, the activity change, negative = inhibition result was “inactive”.

For the compound `C=C(C)CSc1nnc(-c2ccc(C)cc2)n1N`, the activity change, negative = inhibition entry was “inactive”.

Consider `COc1ccc(C(=O)Nc2ccc(S(=O)(=O)NC(C)C)cc2)cc1`, for which the activity change, negative = inhibition entry was “inactive”.

Turning to `CCOC(=O)C1=C(C(=O)OCC)C(C(=O)OCC)N(S(=O)(=O)C(F)(F)F)c2ccccc21` (stereo not given), the activity change, negative = inhibition was 7.83% [at 0.0915 µM].

With `O=c1onc(-c2cccs2)n1Cc1ccccc1`, the activity change, negative = inhibition result was “inactive”.

In the case of `CCOC(=O)C1=C(C)c2ccccc2OC1(C)C(=O)OCC` (stereo not given), the activity change, negative = inhibition is 0.734% [at 0.0915 µM].

Consider `O=C1OCCN1C(=O)[C@H]1[C@H](c2ccc(Cl)cc2)C(c2cccc(Cl)c2)=NN1c1ccc(Br)cc1`, for which the activity change, negative = inhibition was 4.34% [at 0.0915 µM].

As to `CC(C)NS(=O)(=O)c1ccc(NC(=O)C2CCCCC2)cc1`, the activity change, negative = inhibition entry is “inactive”.

For `CCCCN(CC)CCNC(=O)c1[nH]c(C)c(C(C)=O)c1C`, the activity change, negative = inhibition entry is “inactive”.

Turning to `COc1ccc(C2CC(=O)Oc3ccc(C(C)(C)C)cc32)cc1` (stereo not given), the activity change, negative = inhibition is -11.2% [at 0.0915 µM].

For the compound `N#C/C(=C\c1ccccc1)c1n[nH]c(Cn2cncn2)n1`, the activity change, negative = inhibition result was “inactive”.

Consider `Cc1ccc2nc(CC(=O)c3ccc4ccccc4c3)c(=O)[nH]c2c1`, for which the activity change, negative = inhibition was -6.79% [at 11.4 µM].

`CC[C@@H]1Cc2cc(O)ccc2C2=C1c1ccc(O)cc1C[C@H]2CC`: the Potency is 7.94 µM (active) and 3.55 µM (active).

As for `Cc1ccc(C(=O)OC2=CC(=O)CC(C)(C)C2)cc1`, the activity change, negative = inhibition was -18% [at 11.4 µM].

As for `CCN(CC)c1ccc(NC(=O)c2ccc(Cl)nc2)cc1`, the activity change, negative = inhibition result is “inactive”.

With `CCOc1ccc(N=Cc2c(O)n(-c3cccc(C)n3)c(=O)c3ccccc23)cc1`, the activity change, negative = inhibition entry was “inactive”.

Take `C[C@@H]1C(c2ccc(F)cc2)=NN(c2ccc(Br)cc2)[C@H]1C(=O)N1CCOC1=O`: the activity change, negative = inhibition is -11.1% [at 0.0915 µM].

With `Cn1ccs/c1=N\S(=O)(=O)c1ccc(C(C)(C)C)cc1`, the activity change, negative = inhibition entry was “inactive”.

For `CC(C)Nc1ncnc2c1nnn2Cc1ccccc1`, the activity change, negative = inhibition result was “inactive”.

On to `CC1CCc2c(c3ccccc3[nH]c2=O)O1` (stereo not given), for which the activity change, negative = inhibition result is “inactive”.

With `COC(=O)c1cc(NC(=O)CC2C(=O)NCCN2C(=O)c2ccc(F)cc2)cc(C(=O)OC)c1` (stereo not given), the activity change, negative = inhibition entry is “inactive”.

For `COc1cc(/C=N/O)cc(Br)c1OCc1cccc(Cl)c1`, the activity change, negative = inhibition entry was “inactive”.

Turning to `COCC(C)NC(=O)c1ccc(-n2nc(C(F)(F)F)cc2-c2cccs2)cc1` (stereo not given), the activity change, negative = inhibition result is “inactive”.

Consider `Oc1ccc(O)c2c(O)cccc12`, for which the Potency is 12.6 µM (active).

`Cc1cccc(-c2cc(=O)c3cc(C)ccc3o2)c1`: the activity change, negative = inhibition entry is “inactive”.

For the compound `CC1O[C@@H](Oc2c(-c3ccc(O)c(O)c3)oc3cc(O)cc(O)c3c2=O)C(O)C(O)C1O` (stereo not given in full), the activity change, negative = inhibition result was “inactive”.

Take `COc1ccccc1NC(=O)[C@H](COCc1ccccc1)NC(=O)OC(C)(C)C`: the activity change, negative = inhibition result is “inactive”.

In the case of `CSCc1cc(N(C)C)nc(SCc2ccc(Cl)cc2Cl)n1`, the activity change, negative = inhibition result was “inactive”.

Consider `S=C(NCc1ccc(Cl)cc1)NC12CC3CC(CC(C3)C1)C2`, for which the Potency was 15.8 µM (active).

Regarding `COc1ccc(C(=O)CN(C(=O)c2ccc(Cl)cc2)N2C(=O)c3ccccc3C2=O)cc1`, the activity change, negative = inhibition result is “inactive”.

`CCc1c(O)nc(SCC(=O)Nc2ccccc2)n(C(C)CC)c1=O` (stereo not given): the activity change, negative = inhibition entry is “inactive”.

For the compound `Cc1nnc(SCC(=O)NC(=O)NC2CCCC2)n1N`, the activity change, negative = inhibition entry is “inactive”.

`CC(C)C(=O)OCC(=O)Nc1ccc2c(c1)CCC2`: the activity change, negative = inhibition entry is “inactive”.

As to `O=C(Nc1cc(C(F)(F)F)ccc1Cl)c1cc2nc3c(c(C(F)(F)F)n2n1)CCCC3`, the activity change, negative = inhibition entry was “inactive”.
